Experimental data published in PubChem BioAssay AID1745849 (National Center for Advancing Translational Sciences (NCATS), 2022).
The campaign covered roughly 2,100 compounds. About 320 (15%) were called active. Not shown: some 52% with an inconclusive outcome. The list shows a part of the results. Values without a mark were called inactive. Calls follow the shape of the dose curve; as a rule, active = well fitted cell-killing curve with a large enough effect; inconclusive = small, poorly fitted or top-dose-only effect, or effect the other way; inactive = flat fitted curve, though single readings scatter.

Test: Viability Counterscreen for CMV-Luciferase Assay of Inhibitors of ATXN expression; also: nearly all actives have a fitted effect of over 55% in size
Settings: HEK-293 CMV-luciferase cells viability, protease fluorescence, 24 h; activity change, negative = cytotoxicity: at the top concentration
Method in brief: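 HEK-293 cells stably expressing a CMV-luciferase reporter were exposed to compounds at several concentrations for 24 hr at 37 degree C. Viability was read as Gly-Phe-AFC fluorescence (25 uM final, 30 min). SteadyGlo luminescence was then measured after 5 min.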
% is scaled to controls: 0 for no effect and ±100 for the full control effect; potency is read from the fitted curve at half-maximal effect.

| Compound | activity change, negative = cytotoxicity | Potency |
| --- | --- | --- |
| CN(C)CCNc1ncnc2c1sc1nc(N3CCOCC3)c3c(c12)CC(C)(C)SC3 |  | 17.8 µM (active) |
| N#Cc1c(N)n(C2OC(CO)C(O)C2O)c2ncnc(N)c12 (configuration not stated) |  | 1.41 µM (active) |
| Cc1ccc2cc(C#N)c(N3CCN(C(=O)c4ccccc4)CC3)nc2c1 | -14.6% [at 57.5 µM] |  |
| S=C(Nc1cc(Cl)ccc1Oc1ccccc1)N1CCN(c2ccccn2)CC1 |  | 25.1 µM (active) |
| CC(C)(C)c1ccc(C(=O)N2CCCCCC2=O)cc1 | -17.4% [at 57.5 µM] |  |
| CN(C)c1cc[n+](CC(=O)c2ccc(-c3ccccc3)cc2)cc1 | -28.5% |  |
| O=C(Nc1ccc(Br)cc1)c1cccc(OC(=S)N2CCOCC2)c1 | 12.8% |  |
| CC(C)C[C@H](N)c1cn([C@@H](CCCCN)C(=O)N2CCNCC2)nn1 | 6.2% |  |
| COc1ccccc1NC(=S)NC(=O)c1ccc(Cn2cc(Br)cn2)cc1 | 3.03% [at 57.5 µM] |  |
| Cc1ccc(C(=O)N(C)CC(=O)Nc2ccc(Cl)c(C(F)(F)F)c2)cc1S(=O)(=O)N1CCCCC1 |  | 20 µM (active) |
| CCN1CCN(C(=S)c2ccc(-c3ccccc3)cc2)CC1 | -13.5% [at 57.5 µM] |  |
| O=C(Nc1nc(NC(=O)c2ccco2)n(-c2ccccc2)n1)c1ccccc1 |  | 12.6 µM (active) |
| CCn1c(CCC(=O)Nc2nc3c(s2)CCCC3)nc2cc(S(=O)(=O)N(C)C)ccc21 | 11.6% |  |
| COC(=O)COc1ccc(-c2nccc(-c3ccccn3)n2)cc1 | -6.76% |  |
| Oc1ccc(Cl)cc1Sc1cc(Cl)ccc1O |  | 20 µM (active) |
| CC(C)C(CCNCc1ccccn1)c1ccc(Cl)cc1 (configuration not stated) | 5.83% [at 57.5 µM] |  |
| COc1cc(C#Cc2c(-c3cncn3C)n(C)c3ccc(-c4ccc(CN5CCOCC5)cc4)cc23)cc(OC)c1 | 3.5% |  |
| O=C1/C(=C\c2cc(Cl)c(O)c(Cl)c2)SC(=S)N1Cc1ccccc1 | 27.6% [at 57.5 µM] |  |
| CCOC(=O)c1c(NC(=O)CSc2nnnn2-c2ccccc2)sc2c1CC(C)(C)NC2(C)C | -17.6% |  |
| O=C(O)CSc1cc(NS(=O)(=O)c2ccc(Cl)cc2)c2ccccc2c1O | -8.84% [at 57.5 µM] |  |
| Cc1ccc(-n2cccn2)c(CN2CCCC(C(=O)c3ccc4c(c3)OCO4)C2)c1 (configuration not stated) | -23.7% [at 57.5 µM] |  |
| COc1ccc(-c2cc(C3CCN(c4ccc(C(C)=O)cc4[N+](=O)[O-])CC3)[nH]n2)cc1 |  | 14.1 µM (active) |
| Cn1c(SCC(=O)Nc2cc(Cl)cc(Cl)c2)nnc1-c1ccc2nonc2c1 | -20.1% |  |

| Compound | activity change, negative = cytotoxicity | Potency |
| --- | --- | --- |
| CCCCn1c2ccc(F)cc2c2nnc(NN)nc21 |  | 14.1 µM (active) |
| CC(C)CC(=O)NC(=S)NNC(=O)c1ccc(NC(=O)C2CCCCC2)cc1 | -9.14% |  |
| Cc1ccc2nc(SCc3ccc([N+](=O)[O-])cc3)[nH]c2c1 | -7.46% |  |
| CCC(C)(C)c1ccc(OCCCC[n+]2ccc(C)cc2)c(C(C)(C)CC)c1 | -27.3% |  |
| CC1(C)COCN1S(=O)(=O)c1ccc(C(=O)Nc2nnc(-c3ccc(Cl)s3)o2)cc1 | -16.1% |  |
| COC(=O)c1c(C)oc2ccc(N(C(=O)c3ccncc3)S(=O)(=O)c3ccc(C)cc3C)cc12 | -27.7% |  |
| O=C(N/N=C(\c1ccccc1)c1ccccn1)c1ccccc1Cl |  | 7.94 µM (active) |
| Cc1ncc(CO)c(/C=N/NC(=O)c2cccc(S(=O)(=O)N3CCCC3)c2)c1O | 29.5% [at 57.5 µM] |  |
| COc1ccc(-c2csc(N(CCCN3CCOCC3)C(=O)c3ccco3)n2)cc1 | -15.1% |  |
| O=c1c(Cc2ccccc2)c(O)nc2n1CCS2 | -7.62% [at 57.5 µM] |  |
| Clc1ccc(-c2cc(C3CCNCC3)[nH]n2)c(Cl)c1 | 26.4% [at 57.5 µM] |  |
| CCCc1nc(C)cc(N2CCN(c3ccccc3)CC2)n1 | -29.5% [at 57.5 µM] |  |
| CCOc1ccc(CCNC(=O)c2ccc(OCc3c(C)noc3C)cc2)cc1OCC | 20.1% |  |
| Cc1cc(C)n(CC(O)Cn2c3ccc(Cl)cc3c3cc(Cl)ccc32)c(=O)n1 (configuration not stated) | -19.8% |  |
| Cc1ccccc1SCC(=O)N1CCN(c2ccc(C(F)(F)F)cn2)CC1 | -1.97% |  |
| O=S(=O)(c1ccc2nc(COc3ccc(Cl)cc3Cl)[nH]c2c1)N1CCOCC1 | 14.4% |  |
| COc1ccc(C)cc1NC(=O)COC(=O)c1c(C)nn(-c2ccccc2)c1C | -23.2% [at 57.5 µM] |  |
| Cc1cc(Oc2ccc(Cl)cc2)nc(-c2ccccn2)n1 | 9.12% [at 57.5 µM] |  |
| N#C/C(=C\Nc1ccc2cn[nH]c2c1)c1nc(-c2ccc(Cl)cc2)cs1 | -21.2% |  |
| CCc1cc(-c2nnn(CCC3COCCO3)c2CC)ccc1-c1cn(CCc2c[nH]c3ccccc23)nn1 (configuration not stated) | -21% [at 57.5 µM] |  |
| O=C(CNC(=O)c1ccccc1O)N/N=C/c1cc(Br)ccc1OC(=O)/C=C/c1ccco1 | 13% |  |
| CCCCCn1c(=O)c2ccccc2n2c(CCl)nnc12 |  | 14.1 µM (active) |
| OC(CNCCc1ccccc1)COc1ccc(OCC(O)CNCCc2ccccc2)cc1 (configuration not stated) |  | 28.2 µM (active) |

| Compound | activity change, negative = cytotoxicity | Potency |
| --- | --- | --- |
| CS(=O)(=O)Nc1ccccc1C(=O)Nc1cc(Cl)cc(Cl)c1 | -18% |  |
| CC(C)C(=O)Nc1ccc(C(=O)N/N=C/c2cc(Br)cc(Br)c2O)cc1 | 17.3% [at 57.5 µM] |  |
| C/[N+]([O-])=C\c1cccc(OCCN2CCN(c3ncc(C(F)(F)F)cc3Cl)CC2)c1 | 6.84% |  |
| CC(C)(C)c1ccc(Oc2ccc(N)cc2)cc1 | -10.3% [at 57.5 µM] |  |
| CCN1C(=O)/C(=C/c2nc3ccccc3c(=O)n2-c2ccccc2)c2ccccc21 |  | 12.6 µM (active) |
| CC(=O)NC(c1cccs1)c1cc([N+](=O)[O-])c2cccnc2c1O (configuration not stated) |  | 11.2 µM (active) |
| O=C1C=C(NCCc2cc(Br)c(O)c(Br)c2)C(=O)c2ncccc21 |  | 8.91 µM (active) |
| COCCCn1c(-c2ccc(S(=O)(=O)N3CCOCC3)cc2)csc1=Nc1ccccc1 | 2.74% |  |
| COc1cnc(-c2ccccn2)nc1NC(C)C |  | 6.31 µM (active) |
| CCN1CCN(Cc2ccc(NC(=O)c3ccc(C)c(NC(=O)c4nccnc4N)c3)cc2C(F)(F)F)CC1 | -25.1% [at 57.5 µM] |  |
| COc1ccc2nc(C)c3c(c2c1)OC(C(C)(Cl)Br)C3 (configuration not stated) | -24.3% |  |
| CCOc1ccc(NCc2cccn2-c2nnc(N3CCC(C(=O)NCCCN4CC(C)CC(C)C4)CC3)s2)cc1 (configuration not stated) | -19.6% |  |
| CC[n+]1c(C=C2C=C(C)OC(C)=C2)sc2ccccc21 |  | 14.1 µM (active) |
| CN(C)CCCNc1nc2cc(-c3cccc(Cl)c3)sc2c(=O)n1C | -16.2% [at 57.5 µM] |  |
| CCCn1ncc(CN2CCC(C(=O)Nc3cccc(-c4cccc(F)c4)c3)CC2)c1C | -27.1% [at 57.5 µM] |  |
| C=CCn1c(C)c(/C=C/c2cc[n+](C)cc2)c2ccccc21 | 5.96% |  |
| CCCc1cc(=O)[nH]c(-n2[nH]c3c(c2=O)CCCC3)n1 |  | 22.4 µM (active) |
| Cc1ccc(-c2ccc(/C=N/c3ncn[nH]3)o2)cc1Cl | -27.7% |  |
| CC(=O)c1cccc(NC(=O)C2Cc3c(-c4cccc(C(C)=O)c4)ccnc3O2)c1 (configuration not stated) | -24.8% |  |
| Cc1nc(N=C(N)N)nc2c(C)cccc12 |  | 8.91 µM (active) |
| CC(C)(C)c1ccc(NC(=O)N2CCCN(c3c(Cl)cncc3Cl)CC2)cc1 | 11% [at 57.5 µM] |  |
